Reference: article PMC8769072, “Proteome‐scale mapping of binding sites in the unstructured regions of the human proteome” (Molecular Systems Biology, 2022)

B1: AGFG1, P52594 (peptide)
chain: SNPFMTGAPTGQFPTG
B2: PLEKHM2, Q8IWE5 (peptide)
chain: NPFNEEPAETVSSSDT
B3: DNAJC8, O75937 (peptide)
chain: LNPFEVLQIDPEVTDE
B4: AGFG1, P52594 (peptide)
chain: TPFGQVAAAGVSSNPF
B5: AGFG1, P52594 (peptide)
chain: AAGPSVASSTNPFQTN
B6: SLC1A1, P43005 (peptide)
chain: SSEVNIVNPFALESTI
B7: CHD8, Q9HCK8 (peptide)
chain: GNPFMGVSATAVSSSS
B8: MACF1, Q9UPN3 (peptide)
chain: ELTGEKFLEMANPNVA
B9: PALM, O75781 (peptide)
chain: VEKDKVTGETRVLSST
B10: SH3BP4, Q9P0V3 (peptide)
chain: NPFLNGNVPVMPSLDE
B11: EPN3, Q9H201 (peptide)
chain: NPFLTGLSAPSPTNPF
B12: PLEC, Q15149 (peptide)
chain: GGIIDPSTGERFPVTD
B13: EP400, Q96L91 (peptide)
chain: TPVAIATQLPPKVSAA
B14: C2orf68, Q2NKX9 (peptide)
chain: FALEYEADSGEVTSVI
B15: WNK4, Q96J92 (peptide)
chain: PLSPGNPFSPGTPISP
B16: SH3BP4, Q9P0V3 (peptide)
chain: YSNNPFWNGVQTNPFL
B17: DRAM1, Q8N682 (peptide)
chain: NPFLPYISDTGTTPPE
B18: GRIN2B, Q13224 (peptide)
chain: YPDRVTQNPFIPTFGD
B19: UBQLNL, Q8IYU4 (peptide)
chain: MQDPFGGNPFTALLAG
B20: UBQLN1, Q9UMX0 (peptide)
chain: QIMENPFVQSMLSNPD
B21: PPFIA4, O75335 (peptide)
chain: FSMQEPMVPAKLGTQA
B22: SPATA31E1, Q6ZUB1 (peptide)
chain: PPEPLLPLKAPATQPH
B23: SYTL2, Q9HCH5 (peptide)
chain: NPFNSSKLPEGHSSQQ
B24: PCLO, Q9Y6V0 (peptide)
chain: SAVSSVVNKFNPFDLI
B25: TPR, P12270 (peptide)
chain: DDTVEMPLPKKLKSVT
B26: GNG5, P63218 (peptide)
chain: PLLTGVSSSTNPFRPQ
B27: TMEM114, B3SHH9 (peptide)
chain: TPLMNPFRLENVTVSE
B28: CHD7, Q9P2D1 (peptide)
chain: LNQGNPFIATSGPGHL
B29: BCL11B, Q9C0K0 (peptide)
chain: LMNFLGDSNPFNLLRM
B30: ZBED9, Q6R2W3 (peptide)
chain: REHNPESGEEVVTLLE
B31: VPS37B, Q9H9H4 (peptide)
chain: PGLQAPPLPPRVGLPT
B32: MLLT10, P55197 (peptide)
chain: TQAPPLHTATTNPFLT
B33: ADD1, P35611 (peptide)
chain: NPFTTLTDRELEEYRR
B34: POLA1, P09884 (peptide)
chain: NPFSVHTATAVPSGKI
B35: PYGO2, Q9BRQ0 (peptide)
chain: NPFEDDFGAPKVGVAA
B36: NUMBL, Q9Y6R0 (peptide)
chain: TPSEAERWLEEVSQVA
B37: DLGAP5, Q15398 (peptide)
chain: DSPGLNASNPFTQLER
B38: SAP130, Q9H0E3 (peptide)
chain: NPFSAAPAATTVVQTH
B39: WDR59, Q6PJI9 (peptide)
chain: DSASSNPFALPNSVTP
B40: EPPK1, P58107 (peptide)
chain: QGRPVSVWDVLFSSYL
B41: NUMB, P49757 (peptide)
chain: TPSEADRWLEEVSKSV
B42: ZIC1, Q15915 (peptide)
chain: DVGLGINPFADGMGAF
B43: PLEKHA5, Q9HAU0 (peptide)
chain: TTWLHPVTGEAVVTGH
B44: MYO18B, Q8IUG5 (peptide)
chain: QSWLSATLSLATDTMR
B45: ZIC3, O60481 (peptide)
chain: GLNPFGDSTHAAAAAA
B46: PRUNE2, Q8WUY3 (peptide)
chain: YTNPFSDNHQSPFLEG
B47: RTN4, Q9NQC3 (peptide)
chain: NPFLVAAQDSETDYVT
B48: PICALM, Q13492 (peptide)
chain: LNPFLTKSSGDVHLSI
B49: UBQLN2, Q9UHD9 (peptide)
chain: GGNPFASVGSSSSSGE
B50: UBQLN3, Q9H347 (peptide)
chain: VQEQFGGNPFATATTD
B51: SLC25A3, Q00325 (peptide)
chain: NPFNTPHLQLVHDGLG
B52: LMTK3, Q96Q04 (peptide)
chain: HANPSNPFYEALSTPS
B53: CDC40, O60508 (peptide)
chain: EFGPENPFRTQQMAAP
B54: WEE1, P30291 (peptide)
chain: NPFTPDSLLLHSSGQA
B55: TMEM108, Q6UXF1 (peptide)
chain: VNPFAQETLFVGNDQV
B56: RBM20, Q5T481 (peptide)
chain: NPFSVSNPNPLLPSPA
B57: DENND1A, Q8TEH3 (peptide)
chain: NPFVPSMPAAPPTLPL
B58: SPATA31E1, Q6ZUB1 (peptide)
chain: NPFWNVSTQPQQLPRP
B59: TTC3, P53804 (peptide)
chain: DMESDIRSWELFLSNV
B60: PHLDB1, Q86UU1 (peptide)
chain: PHSSPPPLPAKASRQL
B61: SIM2, Q14190 (peptide)
chain: KPMLPAKFGQPQGSPA
B62: KIAA1549, Q9HCM3 (peptide)
chain: NPFLPSDSSKTSELHS

The binders below were run against EPS15 121-215, P42566.
Sequence of EPS15 121-215, P42566 (P42566 121-215): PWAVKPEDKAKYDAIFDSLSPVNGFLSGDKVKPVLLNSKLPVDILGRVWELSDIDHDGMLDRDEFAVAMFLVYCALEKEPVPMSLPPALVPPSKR

Selected by phage display, active:
B1 confidence 3
B2 confidence 2
B3 confidence 3
B4 confidence 3
B5 confidence 3
B6 confidence 2
B7 confidence 2
B8 confidence 2
B10 confidence 4
B11 confidence 3
B15 confidence 3
B16 confidence 2
B17 confidence 4
B18 confidence 3
B19 confidence 3
B20 confidence 3
B23 confidence 2
B24 confidence 3
B26 confidence 3
B27 confidence 4
B28 confidence 2
B29 confidence 2
B32 confidence 4
B33 confidence 3
B34 confidence 3
B35 confidence 2
B36 confidence 3
B37 confidence 2
B38 confidence 3
B39 confidence 3
B40 confidence 3
B41 confidence 3
B42 confidence 3
B44 confidence 2
B45 confidence 2
B46 confidence 2
B47 confidence 2
B48 confidence 4
B49 confidence 2
B50 confidence 4
B51 confidence 2
B52 confidence 4
B53 confidence 4
B54 confidence 4
B55 confidence 3
B56 confidence 2
B57 confidence 2
B58 confidence 4
B59 confidence 2
B62 confidence 2

These binders were tested against KEAP1 321-609, Q14145.
Sequence of KEAP1 321-609, Q14145 (Q14145 321-609): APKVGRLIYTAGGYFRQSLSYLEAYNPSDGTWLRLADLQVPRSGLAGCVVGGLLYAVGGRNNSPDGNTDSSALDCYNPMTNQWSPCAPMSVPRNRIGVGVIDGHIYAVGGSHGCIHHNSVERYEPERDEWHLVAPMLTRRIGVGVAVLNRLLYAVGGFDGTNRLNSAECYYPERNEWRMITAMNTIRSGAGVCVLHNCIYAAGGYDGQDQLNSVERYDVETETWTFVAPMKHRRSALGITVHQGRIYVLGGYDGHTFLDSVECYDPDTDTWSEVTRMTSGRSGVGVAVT

Selected by phage display, active:
B9 confidence 2
B12 confidence 4
B14 confidence 2
B30 confidence 2
B43 confidence 2

Each binder was assayed against CRK 124-198, P46108.
Sequence of CRK 124-198, P46108 (P46108 124-198): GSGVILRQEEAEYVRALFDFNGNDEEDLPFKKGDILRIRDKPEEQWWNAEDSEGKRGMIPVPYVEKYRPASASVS

Selected by phage display, active:
B13 confidence 2
B21 confidence 3
B22 confidence 2
B25 confidence 2
B31 confidence 4
B60 confidence 3
B61 confidence 2
